Data reported in PubChem BioAssay (NCI).
This is part of a sample that, as a whole, favours compounds with a hit. Of some 83,000 tested, about 20% had one in any assay.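 In brief: 96-well plates, 48 h treatment, single concentration, percent growth endpoint.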 Unmarked numbers belong to inactive results. Active and inactive are the calls of the source. How the source made its calls: active means growth percent below 10; inactive means the rest.

The molecules below were run on NCI-H322M lung (assay: NCI-60 one-dose screen, 48 h (100 = growth as untreated, 0 = no growth, -100 = all killed)). Details: 10 µM.

| SMILES | growth |
| --- | --- |
| O=C(/C=C/c1ccco1)c1nc2ccccc2n1Cc1ccc(Br)cc1 | 62.2% |
| O=C(/C=C/c1ccco1)c1nc2ccccc2n1Cc1ccc(F)cc1 | 79.2% |
| COc1cc2cc(C(=O)N3C[C@@H](CCl)c4c3cc(OC(=O)N3CCN(C)[C@@H]5CSSC[C@@H]53)c3ccccc43)[nH]c2c(OC)c1OC | -7.87% (active) |
| C#CC[Se]C(=O)c1ccc2n[se]nc2c1 | 12% |
| O=C(/C=C/c1ccc(Cl)cc1Cl)c1nc2ccccc2n1Cc1ccc(F)cc1 | 69.7% |
| O=C(/C=C/c1ccc(Cl)cc1)c1nc2ccccc2n1Cc1ccc(Br)cc1 | 78.8% |
| CCOP(=O)(OCC)C(NC(C)=O)C(=O)SCCN (centres undefined) | 102% |
| COc1cc2cc(C(=O)N3C[C@@H](CCl)c4c3cc(OC(=O)N3CCN(C)[C@@H]5CSSC[C@H]53)c3ccccc43)[nH]c2c(OC)c1OC | -12.4% (active) |
| COc1ccc2cc([C@H](C)C(=O)[Se]CCC#N)ccc2c1 | -21.6% (active) |
| CC12OOC(C)(OO1)C2CCC(=O)OCCNc1ccnc2cc(Cl)ccc12 (centres undefined) | 96.6% |
| CC(C)N=C([Se])NC(=O)c1cccs1 | -2.73% (active) |
| Cc1ccc2[nH]c(=S)n(-c3ccc(F)cc3)c(=O)c2c1 | 99% |
| CCOC(=O)C1=C(Nc2ccccc2)C(=O)OC12C(=O)Nc1ccccc12 (centres undefined) | 103% |
| CC12CCC3(CCC(=O)NCCCNc4ccnc5cc(Cl)ccc45)[C@@](C)(OO[C@]3(C)O1)O2 | 27.5% |
| CC[C@]12C=CCN3CC[C@@]4(c5ccc(OC)cc5N(C)[C@H]4[C@@](O)(C(=O)OC)[C@@H]1OC(=O)CCCC[P+](C1CCCCC1)(C1CCCCC1)C1CCCCC1)[C@@H]32 | 16.1% |
| CC(=O)Oc1ccccc1C(=O)[Se]C(=NC(C)C)NC(C)C | -82.6% (active) |
| COCCOCCOCCOc1ccc(-n2cc(CCCN(CCNc3ccnc4cc(Cl)ccc34)C(=O)CCC(=O)O[C@@H]3O[C@@H]4OC5(C)CC[C@H]6[C@H](C)CC[C@@H]([C@H]3C)[C@@]46OO5)nn2)cc1 | 69.2% |
| C[C@H]1[C@@H](CC(=O)N[C@@H](Cc2coc3ccccc23)B(O)O)O[C@@H]2OC3(C)CC[C@H]4[C@H](C)CC[C@@H]1[C@@]24OO3 | 19.6% |
| COP(=O)(CC(F)(F)C(F)(F)F)OC | 109% |
| CC12OOC(C)(OO1)C2CCC(=O)NCCNc1ccnc2cc(Cl)ccc12 (centres undefined) | 97.4% |

| SMILES | growth |
| --- | --- |
| CC[C@]12C=CCN3CC[C@@]4(c5ccc(OC)cc5N(C)[C@H]4[C@@](O)(C(=O)OC)[C@@H]1OC(=O)CCC[P+](c1ccc(C)cc1)(c1ccc(C)cc1)c1ccc(C)cc1)[C@@H]32 | -98.4% (active) |
| CC(C)N=C([Se])NC(=O)c1ccccc1 | -3.38% (active) |
| CC[C@]12C=CCN3CC[C@@]4(c5ccc(OC)cc5N(C)[C@H]4[C@@](O)(C(=O)OC)[C@@H]1OC(=O)CCC[P+](C1CCCCC1)(C1CCCCC1)C1CCCCC1)[C@@H]32 | 24.5% |
| CC1=C(COCCOC(=O)c2ccc(S(=O)(=O)F)cc2)C2=C(C)C3(CC3)[C@@](C)(O)C(=O)C2=C1 | -25.8% (active) |
| CC[C@]12C=CCN3CC[C@@]4(c5ccc(OC)cc5N(C)[C@H]4[C@@](O)(C(=O)OC)[C@@H]1OC(=O)CCCC[P+](c1ccc(OC)cc1)(c1ccc(OC)cc1)c1ccc(OC)cc1)[C@@H]32 | -89.6% (active) |
| CC1=C(CCC=NNC(N)=O)C2=C(C)C3(CC3)[C@@](C)(O)C(=O)C2=C1 | -13% (active) |
| CC[C@@]12CC(C(=O)OC)=C3Nc4cc5c(cc4[C@@]34CCN(C[C@H]3O[C@H]31)[C@@H]24)[C@@H]1[C@H](O5)[C@@H](O)[C@@]2(CC)CC(C(=O)OC)=C3Nc4cc(OC)ccc4[C@@]34CCN1[C@@H]24 | 25.1% |
| CCOP(=O)(CC(F)(F)C(F)(F)F)OCC | 100% |
| CC1=C2C(=C[C@@](C)(COP(=O)(Oc3ccccc3)Oc3ccccc3)[C@@H]2O)C(=O)[C@@](C)(O)C12CC2 | -59.5% (active) |
| CC(=O)Oc1ccccc1C(=O)NC([Se])=NC1CCCCC1 | 0.722% (active) |
| C[C@H]1[C@H](OC(=O)CCC(=O)N(CCCc2cn(-c3ccc(CN4CCOCC4)cc3)nn2)CCNc2ccnc3cc(Cl)ccc23)O[C@@H]2OC3(C)CC[C@H]4[C@H](C)CC[C@@H]1[C@@]24OO3 | 20.9% |
| O=C(/C=C/c1ccc(Cl)cc1)c1nc2ccccc2n1Cc1ccc(F)cc1 | 53.5% |
| CC1=C(CCC=O)C2=C(C)C3(CC3)[C@@](C)(O)C(=O)C2=C1 | -84.9% (active) |
| O=C(NC([Se])=NC1CCCCC1)c1ccc2c(c1)OCO2 | 11.9% |
| C[C@H]1[C@H](OC(=O)CCC(=O)N(CCCc2cn(-c3ccc(C#N)cc3)nn2)CCNc2ccnc3cc(Cl)ccc23)O[C@@H]2OC3(C)CC[C@H]4[C@H](C)CC[C@@H]1[C@@]24OO3 | 82.9% |
| C[C@H]1[C@@H](Oc2ccc(-c3cn(-c4ccnc5cc(Cl)ccc45)nn3)cc2)O[C@@H]2OC3(C)CC[C@H]4[C@H](C)CC[C@@H]1[C@@]24OO3 | 69.3% |
| COc1ccc(/C=C/C(=O)c2nc3ccccc3n2Cc2ccc(Br)cc2)cc1 | 73.9% |
| COC(=O)CCn1c(-c2ccc(-n3cc(-c4ccc(O[C@H]5O[C@@H]6OC7(C)CC[C@H]8[C@H](C)CC[C@@H]([C@H]5C)[C@@]68OO7)cc4)nn3)cc2)nc2ccccc21 | 46.7% |
| C[C@H]1[C@H](OC(=O)CCC(=O)N(CCCc2cn(-c3ccc([N+](=O)[O-])cc3)nn2)CCNc2ccnc3cc(Cl)ccc23)O[C@@H]2OC3(C)CC[C@H]4[C@H](C)CC[C@@H]1[C@@]24OO3 | 81.5% |
